For 86 sequences, binding signal results are on record in paper PMC10668032, “Altered binding affinity of SIX1-Q177R correlates with enhanced WNT5A and WNT pathway effector expression in Wilms tumor”.

Whole data set: some 33,000 sequences, median “e-score” near -0.053, cut for the highest 2% near 0.38. This is one part of a sample in which the highest values are shown more often than they occur.

The target of the experiment is T1, SIX1 homeodomain (reference allele) (human, UniProt Q15475 108-198).
T1 sequence: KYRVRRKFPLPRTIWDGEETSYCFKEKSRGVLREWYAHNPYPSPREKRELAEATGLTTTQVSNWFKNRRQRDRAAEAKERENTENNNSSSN
The experiment can be described thus: universal protein binding microarray; Universal all-10-mer PBM (8x60K, AMADID 030236), 300 nM GST-tagged protein, Alexa Fluor 488 anti-GST; buffer, salt, pH and temperature not stated (as in Berger); high values mean tight binding. Particulars: protein: ivt; tags: N-terminal GST; dsDNA, one strand shown. The method in brief:
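Homeodomains carrying a GST tag were produced by in vitro transcription/translation, then quantified by anti-GST western blot against a recombinant GST standard curve. Duplicate applications at 300 nM final concentration were made to universal 'all 10-mer' protein binding microarrays in 8×60K format. The Universal PBM Analysis Suite was used to express binding as 8-mer E-scores.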
As for ATAGACAC, the binding signal came out at 0.285 ± 0.0262 E-score.

Consider GCTGATCC, for which the binding signal was determined as 0.425 ± 0.0138 E-score.

In the case of CTACAGTA, the binding signal is 0.152 ± 0.00721 E-score.

Turning to TATACCCA, the binding signal is 0.401 ± 0.0193 E-score.

As for ATACTGGA, the binding signal came out at 0.325 ± 0.00489 E-score.

TACTGACA: the binding signal worked out at 0.182 ± 0.0373 E-score.

As to CAATATCC, the binding signal was 0.37 ± 0.00402 E-score.

Regarding AGACCGGA, the binding signal was found to be 0.157 ± 0.0691 E-score.

For AGCGATAT, the binding signal was 0.42 ± 0.0465 E-score.

With CCGCTATC, the binding signal was found to be 0.304 ± 0.0394 E-score.

For ACATTATC, the binding signal turned out to be 0.165 ± 0.0505 E-score.

Take AGGATAAC: the binding signal turned out to be 0.211 ± 0.00987 E-score.

Consider CTATCTCC, for which the binding signal turned out to be 0.217 ± 0.0476 E-score.

As to CTCGATGA, the binding signal worked out at 0.165 ± 0.00668 E-score.

Turning to AGATCAAG, the binding signal turned out to be 0.232 ± 0.0888 E-score.

As to CGCTGATA, the binding signal was 0.325 ± 0.0672 E-score.

With GATCCCAA, the binding signal was 0.275 ± 0.0231 E-score.

As to CCAGATAC, the binding signal is 0.409 ± 0.0168 E-score.

As to CATCCGCC, the binding signal is 0.237 ± 0.0769 E-score.

As for ACGGATCA, the binding signal is 0.43 ± 0.0139 E-score.

With CTATGAGA, the binding signal worked out at 0.177 ± 0.0191 E-score.

Regarding AGATACGC, the binding signal stood at 0.349 ± 0.00878 E-score.

Turning to CATCCCGA, the binding signal worked out at 0.175 ± 0.0394 E-score.

On to ACCCTTCT, for which the binding signal turned out to be 0.224 ± 0.046 E-score.

Turning to CATATCCG, the binding signal turned out to be 0.426 ± 0.0135 E-score.

For GCTGATCA, the binding signal came to 0.198 ± 0.00374 E-score.

On to GCACGATA, for which the binding signal turned out to be 0.325 ± 0.00783 E-score.

For the sequence ACTCGGGG, the binding signal worked out at 0.212 ± 0.0491 E-score.

Regarding CATCTATC, the binding signal was 0.211 ± 0.0124 E-score.

With GAATCCCA, the binding signal amounted to 0.165 ± 0.0648 E-score.

Turning to GGGTGAGA, the binding signal was determined as 0.172 ± 0.0545 E-score.

On to CTATAATA, for which the binding signal stood at 0.259 ± 0.0899 E-score.

As to CATACCCC, the binding signal worked out at 0.258 ± 0.054 E-score.

As for CAGATCGC, the binding signal was 0.284 ± 0.0237 E-score.

For TATCTAGA, the binding signal is 0.189 ± 0.00564 E-score.

On to AATACCAG, for which the binding signal worked out at 0.306 ± 0.0188 E-score.

On to GTATACCA, for which the binding signal amounted to 0.364 ± 0.00595 E-score.

As to AGCTATAC, the binding signal was found to be 0.235 ± 0.02 E-score.

In the case of CAAGATCA, the binding signal was 0.242 ± 0.0215 E-score.

Regarding GGATAGTA, the binding signal came out at 0.332 ± 0.00348 E-score.

ATACCCCC: the binding signal worked out at 0.454 ± 0.015 E-score.

Regarding AAGAGGAT, the binding signal was 0.212 ± 0.00759 E-score.

With CATATCAG, the binding signal amounted to 0.436 ± 0.0183 E-score.

For the sequence ATCATACC, the binding signal was determined as 0.351 ± 0.0212 E-score.

As to ATCTATTC, the binding signal was 0.24 ± 0.00333 E-score.

For ACTCGATA, the binding signal amounted to 0.303 E-score.

Regarding AATACGTA, the binding signal came out at 0.237 ± 0.0731 E-score.

Take CGATCATC: the binding signal was determined as 0.3167 ± 0.00296 E-score.

With GAGATAGA, the binding signal turned out to be 0.183 ± 0.00408 E-score.

With AATACTAT, the binding signal came out at 0.278 ± 0.0809 E-score.

Consider ACCGCGAT, for which the binding signal amounted to 0.323 ± 0.00333 E-score.

Turning to CCGTATCC, the binding signal was determined as 0.438 ± 0.0211 E-score.

As to ATCTCCAC, the binding signal turned out to be 0.204 ± 0.00599 E-score.

ATACTAGA: the binding signal came to 0.218 ± 0.0317 E-score.

With CACGATAG, the binding signal is 0.245 ± 0.0038 E-score.

Consider ATGGTATC, for which the binding signal worked out at 0.469 ± 0.00713 E-score.

For ACGACACG, the binding signal was 0.156 ± 0.0251 E-score.

Regarding AGATCCCG, the binding signal was determined as 0.302 ± 0.0627 E-score.

Take AAAATACC: the binding signal is 0.181 ± 0.0716 E-score.

For the sequence ATCATCCG, the binding signal was found to be 0.348 ± 0.0124 E-score.

For the sequence ACCGAGAT, the binding signal was found to be 0.26507 ± 0.000212 E-score.

Regarding GTATAAAA, the binding signal came to 0.246 ± 0.0491 E-score.

Take CGTCTCGC: the binding signal is 0.167 ± 0.0173 E-score.

In the case of ATTTATCC, the binding signal worked out at 0.198 ± 0.0661 E-score.

For the sequence CGTATGAA, the binding signal is 0.15 ± 0.0134 E-score.

Take ATACCCGG: the binding signal worked out at 0.407 ± 0.0266 E-score.

Take AGGGATCG: the binding signal is 0.386 ± 0.0182 E-score.

ACCAGATC: the binding signal was 0.349 ± 0.0234 E-score.

As to AATACGCC, the binding signal was found to be 0.188 ± 0.0403 E-score.

For the sequence CGCGATAG, the binding signal amounted to 0.199 ± 0.0163 E-score.

In the case of GGTATCCA, the binding signal was 0.464 ± 0.0172 E-score.

In the case of CTACGATC, the binding signal worked out at 0.233 ± 0.0113 E-score.

On to ATATAAGG, for which the binding signal turned out to be 0.189 ± 0.0368 E-score.

For the sequence CGTTATAC, the binding signal came to 0.204 ± 0.0355 E-score.

GGATCACA: the binding signal stood at 0.4356 ± 0.00108 E-score.

Regarding CACCGATA, the binding signal was found to be 0.374 ± 0.0197 E-score.

As for ATATGTTC, the binding signal is 0.334 ± 0.0471 E-score.

For CTATCGTA, the binding signal was 0.266 ± 0.0154 E-score.

For GAGACGGA, the binding signal was 0.272 ± 0.0111 E-score.

Take ATCGGCAT: the binding signal stood at 0.205 ± 0.0425 E-score.

As for AGAGTGAG, the binding signal is 0.172 ± 0.0561 E-score.

In the case of CGGATCCA, the binding signal stood at 0.406 ± 0.0429 E-score.

With ATCACGAA, the binding signal was 0.172 ± 0.0453 E-score.

Turning to AGCGGATC, the binding signal came out at 0.375 ± 0.0283 E-score.

For the sequence AGGTGTGA, the binding signal came out at 0.204 ± 0.0237 E-score.

With AAATACCG, the binding signal amounted to 0.178 ± 0.0267 E-score.
